Laboratory results as given in PubChem BioAssay (EPA / NIEHS).
Several values for one entry are separate records, joined by “and”; a condition that tells them apart may be missing. Equal values may be shown once. Inconclusive results are not listed. The source holds several records for some structures; these can differ, active in one and inactive in another. Activity calls are given as the source filed them. How the source made its calls: active means hit-call score of the fitted dose curve at least 0.9, where 1 is the maximum; inconclusive means response in the unintended direction; inactive means score below 0.9.

experiment: ACEA_ER_AUC_viability: ACEA Biosciences xCELLigence Real-Time Cell Analysis on Estrogen Receptor Agonism for Viability (AID 2283782);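 further: continuous compound exposure with impedance area under curve over 80 h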
Description: ACEA_ER is a cell-based, single-readout assay that uses T47D, a human breast cell line, with measurements taken at 80 hours after chemical dosing in a 96-well plate, although TO2 (mc0.srcf) used a 384-well plate. Differences in plate size can be ignored given data normalization.ACEA_ER_AUC_viability is one of two assay component(s) measured or calculated from the ACEA_ER assay. It is designed to make measurements of real-time cell-growth kinetics, a form of growth reporter, as detected with electrical impedance signals by Real-Time Cell Electrode Sensor (RT-CES) technology.Data from the assay component ACEA_ER_AUC_viability was analyzed in the positive analysis fitting direction relative to DMSO as the negative control and baseline of activity. Using a type of growth reporter, loss-of-signal activity can be used to understand changes in the viability. Furthermore, this assay endpoint can be referred to as a secondary readout, because this assay has produced multiple assay endpoints where this one serves a viability function. To generalize the intended target to other relatable targets, this assay endpoint is annotated to the cell cycle intended target family, where the subfamily is cytotoxicity.
The xCELLigence system Multi-E-Plate stations were used to measure the time-dependent response to chemicals. Each compound was tested in an eight-point, 1:4 serial dilution series starting at a maximum final concentration of 100 uM. A maximum starting concentration of 0.5% DMSO was present in the 100 uM chemical samples and was diluted along with the test article dilution series. The screen was performed in biological duplicate using two separate, 96-well, E-Plates 96 for each dilution series (n = 2). Positive controls (MG132 and E2) and a negative control (assay media) were tested in quadruplicate on each testing plate. Then, 0.5% and 0.125% DMSO were tested in duplicates in each plate to serve as solvent controls for the 2 highest concentrations of testing compounds: 100 uM and 25 uM. Reference compounds were tested with 8 concentrations with 1:5 serial dilutions. All screening was carried out by ACEA Biosciences, Inc. (San Diego, CA). T-47D cells purchased from ATCC were maintained in RPMI1640 media supplemented with 10% characterized fetal bovine serum (FBS). Before screening, T-47D cells were preconditioned in assay medium: phenol red-free RPMI1640 supplemented with 10% charcoal-stripped FBS. Cells were then detached and seeded in E-Plates 96 in assay medium. After overnight monitoring of growth once every hour, compounds were added to […] cells and remained in the medium until the end of the experiment. Cellular responses were then recorded once every 5 min for the first 5 h, and once every hour for an additional 100 h.

Row | Compound | outcome | AC50
1 | Cc1ccc(O)c(C)c1 | inactive | –
2 | O=C(O)C(F)(F)C(F)(F)C(F)(F)C(F)(F)C(F)(F)C(F)(F)C(F)(F)C(F)(F)F | inactive | 122 µM (active)
3 | ClC(Cl)=C(c1ccc(Cl)cc1)c1ccc(Cl)cc1 | – | 80.6 µM (active) and 29.5 µM (active) and 74.7 µM (active)
4 | CCCCCCCCCc1ccc(O)cc1 | – | 21.8 µM (active) and 25.4 µM (active) and 28.8 µM (active)
5 | Oc1c(Cl)c(Cl)c(Cl)c(Cl)c1Cl | inactive | 77.9 µM (active)
6 | CC(C)(c1ccccc1)c1ccc(O)cc1 | – | 50 µM (active) and 24.3 µM (active) and 88.6 µM (active)
7 | CCC(=O)O[C@H]1CC[C@H]2[C@@H]3CCC4=CC(=O)CC[C@]4(C)[C@H]3CC[C@]12C | – | 92.4 µM (active) and 88.5 µM (active)
8 | COc1ccc(O)c(C(C)(C)C)c1 | – | 64.6 µM (active)
9 | O=C(NC(=O)c1cc(F)c(F)cc1Cl)Nc1cc(F)ccc1N1CCC(C(=O)O)CC1 | inactive | –
10 | N#Cc1ccc(N(CC(N)=O)CC(F)(F)F)cc1C(F)(F)F | inactive | –
11 | ClC1=C(Cl)[C@]2(Cl)[C@@H]3[C@H]4C[C@H]([C@@H]5O[C@H]45)[C@@H]3[C@@]1(Cl)C2(Cl)Cl | inactive | –
12 | CCCCCCOC(=O)c1ccccc1C(=O)OCCCCCC | inactive | –
13 | CCCCCCCCCC[N+](C)(C)CCCCCCCCCC | – | 5.4 µM (active)
14 | CC1=C2C[C@H]3[C@@H](CC=C4C[C@@H](O)CC[C@@]43C)[C@@H]2CC[C@]12O[C@@H]1C[C@H](C)CN[C@H]1[C@H]2C | inactive | –
15 | OCC(O)CO | inactive | –
16 | Cc1ccccc1[N+](=O)[O-] | inactive | –
17 | CCOP(=S)(OCC)SCSC(C)(C)C | – | 92.7 µM (active)
18 | Cc1cc2c3c(c1)C(c1ccccc1)=N[C@@H](NC(=O)c1ccncc1)C(=O)N3CC2 | inactive | –
19 | Clc1ccc(Cl)cc1 | inactive | –

Row | Compound | outcome | AC50
20 | CCC(C)(c1ccc(O)cc1)c1ccc(O)cc1 | – | 87.5 µM (active) [middle of 4 runs]
21 | CCOC(=O)C(O)(c1ccc(Cl)cc1)c1ccc(Cl)cc1 | – | 81.3 µM (active)
22 | O=C(O)C(F)(F)C(F)(F)C(F)(F)C(F)(F)C(F)(F)C(F)(F)C(F)(F)C(F)(F)C(F)(F)F | – | 78.6 µM (active) and 125 µM (active)
23 | Sc1ccccc1 | inactive | –
24 | CC(c1ccc(O)cc1)(c1ccc(O)cc1)c1ccc(O)cc1 | – | 88.3 µM (active)
25 | Oc1ccc(C(c2ccc(O)cc2)(C(F)(F)F)C(F)(F)F)cc1 | – | 83.7 µM (active) and 72 µM (active) and 73.8 µM (active)
26 | Cc1ccccc1CO[C@@H]1C[C@@]2(C(C)C)CC[C@]1(C)O2 | – | 74.9 µM (active)
27 | O=S(=O)(O)C(F)(F)C(F)(F)C(F)(F)C(F)(F)C(F)(F)C(F)(F)F | inactive | –
28 | O=S(=O)(O)C(F)(F)C(F)(F)C(F)(F)C(F)(F)F | inactive | –
29 | Nc1ccc(-c2ccc(N)cc2)cc1 | inactive | –
30 | O=C(O)C(F)(F)C(F)(F)C(F)(F)C(F)(F)C(F)(F)F | inactive | –
31 | CCSC(=O)N(CC)C1CCCCC1 | inactive | –
32 | ClC1=C(Cl)[C@]2(Cl)[C@@H]3[C@@H](Cl)[C@H]4O[C@H]4[C@@H]3C1(Cl)C2(Cl)Cl | – | 73 µM (active)
33 | c1cc2ccc3cccc4ccc(c1)c2c34 | inactive | –
34 | c1ccc(-c2ccccc2)cc1 | inactive | –
35 | Clc1ccc(C(c2ccccc2Cl)C(Cl)(Cl)Cl)cc1 (stereo not given) | – | 42.8 µM (active) and 53.5 µM (active) and 50.9 µM (active)
36 | CN(C)c1nc(=O)n(C2CCCCC2)c(=O)n1C | inactive | –
37 | Cc1cccc(C)c1N | inactive | –
38 | NS(=O)(=O)C(F)(F)C(F)(F)C(F)(F)C(F)(F)C(F)(F)C(F)(F)C(F)(F)C(F)(F)F | – | 77.8 µM (active) and 132 µM (active)
